Compounds without any hit were thinned out: in the full panel of roughly 83,000, 20% have a hit.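 A percent growth of 40 corresponds to 60% growth inhibition; 0 means no net growth; -100 means all cells died. Active threshold: below 10.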 Values without a mark were called inactive. The source made the active and inactive calls.

The assay relates to HL-60(TB) leukemia. Briefly: NCI-60 one-dose screen, 48 h (100 = growth as untreated, 0 = no growth, -100 = all killed). Particulars: 10 µM unless noted.
With `Cc1ccccc1NC(=O)c1sc2nc3c(cc2c1N)CCCC3`, the growth was 11.8%.
With `COc1ccc2[nH]c(C(=O)N3CCN(C(=O)OCc4ccc5c(Br)cc(Br)c(O)c5n4)CC3)cc2c1` the figure was -42.1% (active); with `CCN(CC)CCCN1C(=O)c2c(c(C)c3c(oc4ccc(O)cc43)c2C)C1=O`, -5.12% (active); with `ClC1=NC(Cl)C(Cl)=N/C1=N\c1ncn[nH]1` (centres undefined), -64.6% (active).
To `O=[N+]([O-])c1cc([N+](=O)[O-])c(C(F)(F)F)cc1NN=C(c1ccc(O)cc1)c1ccc(O)cc1` belongs 103%.
With `COc1ccc(C2CC(c3ccc4c(c3)OCO4)=Nc3c(N)ncnc3N2)cc1` (centres undefined) the figure was 99.3%; with `Cc1ccc(C(=O)N(CCCN)[C@@H](c2nc3cc(Cl)ccc3c(=O)n2Cc2ccccc2)C(C)C)cc1`, -58.3% (active).
On to `COc1ccc(/C=C2\Oc3cc(C)c(Cl)cc3C2=O)cc1OC`, for which the growth was 100%.
With `CCOC(=O)c1sc2ncnc(Nc3ccc4c(cnn4C(=O)Nc4ccccc4)c3)c2c1C` the figure was 90.9%; with `CCn1c(=O)c(C(=O)NCCCO)c(O)c2ccccc21`, 90.5%; with `COc1cccc2ccc(CC(O)(c3ccccc3)c3ccccc3)nc12`, 95.8%.
For the compound `N#CC1C(=O)NC(c2ccccc2[N+](=O)[O-])c2sc3c(F)cccc3c21` (centres undefined), the growth was 82.3%.
With `O=C1c2cc3c(cc2-c2c1c1ccc(F)cc1c(=O)n2C[C@H](O)[C@@H](O)[C@H](O)CO)OCO3` the figure was -3.71% (active); with `C#CCn1cnc2c(Nc3cccc(NC(=O)CCl)c3)ncnc21`, 7.89% (active).

Source of the values: PubChem BioAssay (NCI).
